In one test the test system is Klebsiella pneumoniae. Particulars: Concentration 32 ug.mL-1; ASSAY_TEST Inhibition of Bacterial Growth; detection method Absorption (OD600); MEDIA CAMHB; plate type 384well; NBS; CORNING #3640; time 18 hr.
The test system of a further test is Candida albicans. Particulars: 32 ug/mL.
The next test deals with Cryptococcus neoformans. Particulars: Concentration 32 ug.mL-1; ASSAY_TEST Inhibition of Fungal Growth; detection method Resazurin; Absorption (OD600-OD570); plate type 384well; NBS; CORNING #3640.

Structures are written as SMILES. Measured potencies and affinities stand elsewhere.

Take `CCCCCCC(C)NNC(=O)c1cc2ccccc2[nH]1` (centres undefined): the Inhibition with Klebsiella pneumoniae was -31.72%; in the test with Candida albicans, 3.47%; in the test on Cryptococcus neoformans, -2.85%.

Consider `C=CCNc1nc(N)c(C#N)cc1C#N`, for which the Inhibition was 12.19% with Klebsiella pneumoniae, 3.01% with Candida albicans and -39.35% in the test on Cryptococcus neoformans.

Consider `O=Cc1cc2ccccc2nc1Cl`, for which the Inhibition with Klebsiella pneumoniae was -2.74%; in the test on Candida albicans it was 7.94%; in the test on Cryptococcus neoformans, -7.31%.

In the case of `O=C(O)/C(=C\c1ccccc1)NC(=O)c1ccccc1`, the Inhibition with Klebsiella pneumoniae is 17.85%; in the test with Candida albicans, 1.39%; in the test on Cryptococcus neoformans it was -3.88%.

For the molecule `CNC(=O)NC1(C(=O)O)CC1c1ccccc1` (centres undefined), the Inhibition in the test with Klebsiella pneumoniae is 13.01%; in the test on Candida albicans, 0.9%; in the test on Cryptococcus neoformans, -2.43%.

For the molecule `C#CCN(C)c1nc(NCC2CCN(Cc3ccccc3)CC2)c(C#N)c(-c2ccccc2)c1C#N`, the Inhibition with Klebsiella pneumoniae is 6.45%; with Candida albicans, 0.51%; in the test with Cryptococcus neoformans, -3.47%.

Take `N#Cc1c(N)nc(S)c(C#N)c1-c1ccccc1`: the Inhibition in the test with Klebsiella pneumoniae came to 24.85%; in the test with Candida albicans it was 0.7%; with Cryptococcus neoformans, 1.04%.

As to `Nc1c2c(nc3c1C(c1ccc([N+](=O)[O-])cc1)c1c(ccc4ccccc14)O3)CCCC2` (centres undefined), the results for the Inhibition in the test with Klebsiella pneumoniae, in the test with Candida albicans and with Cryptococcus neoformans were 9.13%, 1.59% and -0.47%, respectively.

Take `CC(=O)n1cc(/C=C2\N=C(c3ccccc3)OC2=O)c2ccccc21`: the figures for the Inhibition in the test on Klebsiella pneumoniae, in the test on Candida albicans and with Cryptococcus neoformans were 0.98%, 1.66% and -2.55%, respectively.

For the molecule `Cc1cc(Br)cc(C)c1NC=C(C#N)C#N`, the Inhibition in the test on Klebsiella pneumoniae was -18.28%; in the test on Candida albicans, 1.62%; in the test with Cryptococcus neoformans, -6.77%.

`N#CC1=C(Cl)Oc2c(ccc3ccccc23)C1c1ccc([N+](=O)[O-])cc1` (centres undefined): the Inhibition is 16.96% in the test on Klebsiella pneumoniae, 10.5% in the test on Candida albicans and -69.24% with Cryptococcus neoformans.

For `CCOC(=O)c1cc2cc(O)ccc2n1C(=O)OC(C)(C)C`, the Inhibition with Klebsiella pneumoniae was 2.98%; with Candida albicans, 1.56%; in the test with Cryptococcus neoformans, -9.8%.

For the molecule `C/C=C(/C#N)C(=O)OC`, the Inhibition with Klebsiella pneumoniae was 5.34%; with Candida albicans it was -0.41%; in the test with Cryptococcus neoformans, -2.55%.
